One may read the inhibition as the relative decrease from the control value, in per cent.

For eight compounds, inhibition results are on record in ChEMBL document CHEMBL1961873, “Compounds: GSK PKIS; Assays: Nanosyn kinase panel” (2012).

Molecules are shown by their SMILES.

For test [1], the target named is T1, Inhibitor of nuclear factor kappa-B kinase subunit epsilon (Homo sapiens) (UniProt Q14164).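 Also: reported values are averaged percent inhibition figures against human IKKε.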
T1 sequence (whole entry): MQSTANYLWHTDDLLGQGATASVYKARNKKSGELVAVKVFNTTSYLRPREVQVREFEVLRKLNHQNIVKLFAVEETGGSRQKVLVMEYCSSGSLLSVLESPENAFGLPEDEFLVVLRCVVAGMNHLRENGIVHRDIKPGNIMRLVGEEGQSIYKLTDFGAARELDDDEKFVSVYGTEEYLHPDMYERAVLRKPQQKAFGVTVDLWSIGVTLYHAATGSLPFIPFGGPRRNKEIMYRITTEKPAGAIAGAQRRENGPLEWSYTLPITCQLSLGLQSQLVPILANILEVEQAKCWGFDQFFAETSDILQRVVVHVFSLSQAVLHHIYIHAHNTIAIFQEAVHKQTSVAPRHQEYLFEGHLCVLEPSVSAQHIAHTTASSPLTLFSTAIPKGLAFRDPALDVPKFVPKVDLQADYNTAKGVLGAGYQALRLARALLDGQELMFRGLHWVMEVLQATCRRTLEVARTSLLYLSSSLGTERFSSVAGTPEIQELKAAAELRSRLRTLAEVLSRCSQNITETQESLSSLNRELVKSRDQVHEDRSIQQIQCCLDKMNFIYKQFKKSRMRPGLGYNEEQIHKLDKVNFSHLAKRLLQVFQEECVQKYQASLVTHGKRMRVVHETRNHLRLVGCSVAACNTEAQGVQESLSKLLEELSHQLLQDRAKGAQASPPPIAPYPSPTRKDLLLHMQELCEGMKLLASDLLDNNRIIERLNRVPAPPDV
The note with it: at 1 µM.

The target in test [2] is T2, Serine/threonine-protein kinase Nek1 (Homo sapiens) (UniProt Q96PY6).
T2 sequence (whole entry): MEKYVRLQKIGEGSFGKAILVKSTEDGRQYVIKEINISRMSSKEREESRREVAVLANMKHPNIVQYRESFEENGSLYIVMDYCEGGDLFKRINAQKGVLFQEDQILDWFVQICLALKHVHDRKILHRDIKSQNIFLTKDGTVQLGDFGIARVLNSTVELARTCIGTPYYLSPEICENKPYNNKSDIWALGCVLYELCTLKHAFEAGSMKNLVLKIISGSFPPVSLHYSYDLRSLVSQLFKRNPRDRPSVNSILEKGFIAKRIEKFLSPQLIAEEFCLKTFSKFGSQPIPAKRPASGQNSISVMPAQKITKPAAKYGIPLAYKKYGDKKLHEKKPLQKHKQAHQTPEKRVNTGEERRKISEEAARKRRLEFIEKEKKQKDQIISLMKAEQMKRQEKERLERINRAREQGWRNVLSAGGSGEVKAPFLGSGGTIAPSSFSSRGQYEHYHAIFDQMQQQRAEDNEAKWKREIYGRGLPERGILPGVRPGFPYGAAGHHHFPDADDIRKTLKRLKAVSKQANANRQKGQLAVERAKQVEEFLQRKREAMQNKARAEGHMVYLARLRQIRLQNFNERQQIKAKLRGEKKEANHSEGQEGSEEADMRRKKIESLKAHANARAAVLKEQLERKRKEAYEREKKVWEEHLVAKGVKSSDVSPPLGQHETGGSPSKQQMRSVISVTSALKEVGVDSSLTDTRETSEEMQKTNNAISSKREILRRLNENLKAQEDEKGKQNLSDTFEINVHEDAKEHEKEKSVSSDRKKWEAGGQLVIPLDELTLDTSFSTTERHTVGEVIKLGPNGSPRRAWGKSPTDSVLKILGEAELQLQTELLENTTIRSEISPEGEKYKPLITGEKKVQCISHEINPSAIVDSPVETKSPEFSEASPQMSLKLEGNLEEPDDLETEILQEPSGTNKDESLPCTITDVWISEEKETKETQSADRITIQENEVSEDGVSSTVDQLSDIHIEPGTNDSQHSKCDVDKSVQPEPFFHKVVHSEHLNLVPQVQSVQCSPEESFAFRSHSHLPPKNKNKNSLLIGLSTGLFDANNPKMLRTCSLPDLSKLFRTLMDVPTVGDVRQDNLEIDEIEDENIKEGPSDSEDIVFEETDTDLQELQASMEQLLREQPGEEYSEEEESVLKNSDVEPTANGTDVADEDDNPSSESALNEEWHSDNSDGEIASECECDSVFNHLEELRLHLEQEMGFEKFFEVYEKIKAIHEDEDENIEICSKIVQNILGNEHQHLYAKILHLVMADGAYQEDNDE
The note with it: at 0.1 µM.

For test [3], the target named is T2, Serine/threonine-protein kinase Nek1 (Homo sapiens). The following applies: at 1 µM.
Test [4] addresses T3, Serine/threonine-protein kinase Nek2 (Homo sapiens) (UniProt P51955).
T3 sequence (whole entry): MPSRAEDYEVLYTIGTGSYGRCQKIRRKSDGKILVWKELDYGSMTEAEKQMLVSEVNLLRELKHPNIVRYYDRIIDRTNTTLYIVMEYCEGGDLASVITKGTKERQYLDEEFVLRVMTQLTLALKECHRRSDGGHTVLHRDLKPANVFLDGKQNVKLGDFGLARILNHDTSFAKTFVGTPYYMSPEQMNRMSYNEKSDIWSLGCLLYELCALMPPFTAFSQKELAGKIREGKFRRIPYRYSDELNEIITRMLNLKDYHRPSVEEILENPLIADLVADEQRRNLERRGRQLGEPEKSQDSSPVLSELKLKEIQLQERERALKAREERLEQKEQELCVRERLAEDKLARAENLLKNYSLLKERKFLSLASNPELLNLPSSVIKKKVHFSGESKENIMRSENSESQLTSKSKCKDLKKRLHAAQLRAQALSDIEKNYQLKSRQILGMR
The following applies: at 0.1 µM.

Test [5] has as its target T3, Serine/threonine-protein kinase Nek2 (Homo sapiens). The following applies: at 1 µM.
Test [6] deals with Serine/threonine-protein kinase Nek6 (Homo sapiens) (UniProt Q9HC98). The note with it: at 0.1 µM.
Chain of Serine/threonine-protein kinase Nek6 (Homo sapiens) (Q9HC98 whole entry): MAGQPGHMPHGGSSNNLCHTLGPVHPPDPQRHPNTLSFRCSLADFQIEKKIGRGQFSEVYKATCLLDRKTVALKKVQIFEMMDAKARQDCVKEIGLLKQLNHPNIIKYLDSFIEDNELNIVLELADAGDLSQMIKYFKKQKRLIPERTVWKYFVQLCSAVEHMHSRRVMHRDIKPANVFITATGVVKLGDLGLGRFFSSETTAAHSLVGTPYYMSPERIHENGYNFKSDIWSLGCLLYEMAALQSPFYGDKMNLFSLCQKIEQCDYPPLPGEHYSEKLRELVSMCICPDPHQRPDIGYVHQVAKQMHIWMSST
The target is the same in test [7]. The following applies: at 1 µM.
Test [8] deals with Serine/threonine-protein kinase Nek7 (Homo sapiens) (UniProt Q8TDX7). The following applies: at 0.1 µM.
Chain of Serine/threonine-protein kinase Nek7 (Homo sapiens) (Q8TDX7 whole entry, looked up): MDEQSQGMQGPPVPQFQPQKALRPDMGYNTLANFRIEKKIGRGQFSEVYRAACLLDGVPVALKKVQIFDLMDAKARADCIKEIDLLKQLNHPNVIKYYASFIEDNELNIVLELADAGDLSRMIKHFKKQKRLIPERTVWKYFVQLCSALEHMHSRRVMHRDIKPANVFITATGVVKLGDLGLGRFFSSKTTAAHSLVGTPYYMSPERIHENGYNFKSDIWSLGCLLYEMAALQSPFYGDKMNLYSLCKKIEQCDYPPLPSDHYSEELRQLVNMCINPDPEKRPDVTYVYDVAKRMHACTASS
For test [9] the target is unchanged. The note with it: at 1 µM.
The target in test [10] is T4, Serine/threonine-protein kinase Nek9 (Homo sapiens) (UniProt Q8TD19).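 Also: reported value is the mean percent inhibition of NEK9.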
T4 sequence (whole entry): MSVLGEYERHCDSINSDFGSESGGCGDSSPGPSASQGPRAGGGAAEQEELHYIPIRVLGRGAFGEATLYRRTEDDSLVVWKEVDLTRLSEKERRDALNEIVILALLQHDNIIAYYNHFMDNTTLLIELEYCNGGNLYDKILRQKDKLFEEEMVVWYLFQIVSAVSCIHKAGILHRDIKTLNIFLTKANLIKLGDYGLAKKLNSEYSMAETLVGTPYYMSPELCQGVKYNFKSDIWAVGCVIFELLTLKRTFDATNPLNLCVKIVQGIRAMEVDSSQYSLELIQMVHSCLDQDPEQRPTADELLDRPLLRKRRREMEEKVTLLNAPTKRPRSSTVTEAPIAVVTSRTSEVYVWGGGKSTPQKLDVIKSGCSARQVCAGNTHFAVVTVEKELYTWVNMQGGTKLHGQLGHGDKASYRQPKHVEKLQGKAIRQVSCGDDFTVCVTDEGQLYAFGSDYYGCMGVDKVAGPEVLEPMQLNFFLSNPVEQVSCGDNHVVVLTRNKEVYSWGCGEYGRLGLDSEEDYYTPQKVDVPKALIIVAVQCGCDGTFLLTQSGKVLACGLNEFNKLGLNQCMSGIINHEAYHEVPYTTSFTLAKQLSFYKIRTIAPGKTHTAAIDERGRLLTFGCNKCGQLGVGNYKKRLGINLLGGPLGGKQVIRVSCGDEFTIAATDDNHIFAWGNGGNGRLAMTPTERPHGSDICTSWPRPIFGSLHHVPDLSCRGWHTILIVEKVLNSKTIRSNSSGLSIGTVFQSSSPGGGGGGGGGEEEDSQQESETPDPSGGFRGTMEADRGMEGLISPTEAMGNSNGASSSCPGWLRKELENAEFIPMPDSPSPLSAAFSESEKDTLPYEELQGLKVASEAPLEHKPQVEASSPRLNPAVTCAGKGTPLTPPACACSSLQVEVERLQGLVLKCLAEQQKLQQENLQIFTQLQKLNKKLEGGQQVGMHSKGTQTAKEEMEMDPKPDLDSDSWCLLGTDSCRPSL
The following applies: at 0.1 µM.

For `Nc1nccc(-c2c(-c3ccc(F)cc3)ncn2CCCN2CCOCC2)n1`, the inhibition turned out to be 5.9% in test [1]; 2.11% in test [2]; 3.63% in test [3]; 4.66% in test [4]; 5.54% in test [5]; 3.27% in test [6]. Further, the inhibition stood at 0.28% in [7], 5.79% in test [8], 4.4% in test [9] and 9.19% in test [10].
As to `CCn1c(-c2nonc2N)nc2ccc(F)cc21`, the inhibition amounted to 11% in [1]; 3.29% in [2]; 4.51% in [3]; 6.07% in test [4]; 7.52% in [5]; 5.03% in [6]. Moreover, the inhibition was determined as 5.4% in test [7], 5.72% in test [8], 3.91% in [9] and 5.14% in [10].
`CN(C)CCCn1c(-c2nonc2N)nc2cnccc21`: the inhibition in [1] was found to be 4.6%; in test [2] it was 2.29%; in test [3], 2.28%; in [4] it was 5.09%; in [5] it was 5.23%; in [6] it was 0.8%. Further, the inhibition was 5.07% in [7], 6.28% in test [8], 1.98% in test [9] and 8.39% in test [10].
For the compound `COc1cccc(-n2nc(C)c3c(N/N=C(\C)c4ccncc4)ncnc32)c1`, the inhibition is 1.16% in [1]; 1.7% in test [2]; -0.2% in test [3]; 1.96% in test [4]; -1.21% in test [5]; 1.56% in test [6]. The inhibition in test [7] was 1.26%; in test [8] it was 0.76%; in test [9], 2.39%; in test [10], 4.23%.
For `Cc1ccc(Nc2ccnc(Nc3cccc(C(N)=O)c3)n2)cc1O`, the inhibition in test [1] turned out to be 19.4%; in test [2], 2.35%; in test [3] it was 3.58%; in test [4], 4%; in test [5] it was 2.98%; in [6] it was 4.22%. Moreover, the inhibition in test [7] was 2.69%; in test [8], 4.63%; in test [9], 4.4%; in [10], 6.86%.
Consider `[O-][S+]1CCN(Cc2ccc(-c3ccc4ncnc(Nc5ccc(OCc6ccccc6)c(Cl)c5)c4c3)o2)CC1`, for which the inhibition came out at 1.71% in test [1]; 0.94% in [2]; 0.52% in test [3]; 3.08% in test [4]; 0.41% in [5]; 3.35% in test [6]. Further, the inhibition in test [7] was 1.93%; in test [8] it was 1.32%; in test [9], 5.75%; in test [10], 0.79%.
In the case of `c1ccc(Cc2nc3ccc(Nc4ncnc5ccccc45)cc3[nH]2)cc1`, the inhibition in test [1] was 4.77%; in [2], 0.8%; in [3] it was 6.65%; in test [4], 4.56%; in [5], 2.85%; in test [6], 3.06%. For the same compound, the inhibition turned out to be 4.77% in test [7], 3.7% in test [8], 3.14% in test [9] and 7.36% in test [10].
In the case of `CN1CCN(C(=O)c2ccc(NC(=O)Nc3ccc(N(C)c4ccnc(Nc5ccc(CS(C)(=O)=O)cc5)n4)cc3)cc2)CC1`, the inhibition came out at 14.2% in test [1]; 5.21% in test [2]; 29.1% in [3]; 2.78% in test [4]; 3.14% in [5]; 1.8% in test [6]. The inhibition is -1.02% in test [7], 2.05% in test [8], 5.08% in test [9] and 6.54% in test [10].
